The text below walks through data of PubChem BioAssay (Tox21).

Assay [1] in a line: qHTS assay to identify small molecule antagonists of the estrogen related receptor (ERR) signaling pathway from Tox21 library - cell viability counter screen (AID 1224834). Further: nearly all actives have a fitted effect of over 30% in size. Put shortly: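 In this quantitative HTS format, ERR cells receive compounds in DMSO and are incubated for 17.5 h at 37 C. Live-cell protease activity is then detected with CellTiter-Fluor.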
In assay [2] the target is Luciferin 4-monooxygenase (Photinus pyralis) (UniProt P08659). Nature of the assay: qHTS assay to identify small molecule inhibitors of firefly luciferase (AID 1224835). Further: nearly all actives have a fitted effect of over 25% in size. Summed up:
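Biochemical qHTS: compounds run as interplate titrations against purified firefly enzyme, with D-luciferin and ATP each at its KM concentration. Light output recorded by CCD imaging.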

Assay [3] in a line: qHTS assay to identify small molecule antagonists of the constitutive androstane receptor (CAR) signaling pathway - cell viability counter screen (AID 1224837). Further: nearly all actives have a fitted effect of over 45% in size. Put shortly: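 In quantitative HTS format, compounds at 15 concentrations were applied to HepG2 cells double-transfected with hCAR and CYP2B6-2.2kb under 50 nM CITCO stimulation; live-cell protease activity was read after 23 hr via CellTiter-Fluor.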

Assay [4] in a line: qHTS assay to identify small molecule antagonists of the estrogen related receptor signaling pathway with the pleiotropic PPARgamma coactivator (PGC) from Tox21 10K library - cell viability counter screen (AID 1224840; active means well fitted cell-killing curve with a large enough effect in the repeat runs, not every such curve was filed as active; further: nearly all actives have a fitted effect of over 40% in size). Put shortly: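 Viability counter screen, PGC/ERR cells: 17.5 h compound exposure at 37 C, CellTiter-Fluor fluorescence endpoint.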
Assay [5] can be described thus: qHTS assay to identify small molecule agonists of the hypoxia (HIF-1) signaling pathway - cell viability counter screen (AID 1224844; calls by dose curve; further: nearly all actives have a fitted effect of over 50% in size; further: potency means the concentration at half of the fitted maximal effect). Put shortly: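 Same wells as the HIF-1 reporter screen; ME-180 cells carrying HRE-bla, 17 hr treatment at 37C; CellTiter-Glo luminescence read after 30 min at room temperature.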
Assay [6] in a line: qHTS assay to identify small molecule agonists of H2AX (AID 1224845; active means well fitted activation curve with a large enough effect in the signal ratio in the repeat runs, not every such curve was filed as active; the % refers to the signal ratio). Put shortly: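 Wild-type CHO-K1 cells, plated overnight, exposed 3hr at 37C to 15 concentrations (0.76% DMSO final). Lysed, then HTRF anti-pH2AX (S139) cryptate and anti-H2AX-d2 antibodies, 24 hr room temperature; 665/620 nm emission read.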
Assay [7] in a line: qHTS assay to identify small molecule agonists of the hypoxia (HIF-1) signaling pathway (AID 1224846; active means well fitted activation curve with a large enough effect in the signal ratio in the repeat runs, not every such curve was filed as active; the % refers to the signal ratio). Summed up: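 In ME-180 cells bearing an HRE-bla construct, 17 h treatment with DMSO-dissolved compounds at 37C was followed by CCF4-AM loading to quantify reporter induction.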
Assay [8] is described as follows: qHTS assay to identify small molecule agonists of H2AX - cell viability counter screen (AID 1224847; calls by dose curve; further: nearly all actives have a fitted effect of over 30% in size; further: potency means the concentration at half of the fitted maximal effect). Summed up:
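Cells plated first: CHO-K1, 1000 per well in 10% FBS medium, incubated overnight at 37C. Then 15-point compound titration added (final DMSO 0.76%) for 3 hr. Finally CellTiter-Glo added and luminescence read.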

A short description of assay [9]: qHTS RealTime-Glo MT Cell Viability Assay in HepG2 cells - 24 hour (AID 1224867). Further: nearly all actives have a fitted effect of over 50% in size. Summed up: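 HepG2 suspension premixed with RealTime-Glo reagents is plated at 600 cells per well and left 5 h at 37 C/5% CO2. Compounds in DMSO then go in, and bioluminescence reflecting viable cell number is recorded over 40 h.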
A short description of assay [10]: qHTS RealTime-Glo MT Cell Viability Assay in HEK293 cells - 32 hour (AID 1224868). Further: nearly all actives have a fitted effect of over 50% in size. Further: potency means the concentration at half of the fitted maximal effect. Put shortly:
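Reads taken at 0, 8, 16, 24, 32 and 40 h from the same wells. HEK293 cells (600/well) carried RealTime-Glo reagents from seeding, with compound added after a 5 h settle at 37 C.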

Assay [11] can be described thus: A CellTox Green Cytotoxicity Assay to monitor cytotoxicity in HEK293 cells - 0 hour (AID 1224869). Further: nearly all actives have a fitted effect of over 50% in size. Summed up: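 Homogeneous no-lysis format: HEK293 cell suspension mixed with CellTox Green reagent, seeded, incubated 5 h at 37 C/5% CO2, then dosed by pintool with compound in DMSO.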
A short description of assay [12]: qHTS RealTime-Glo MT Cell Viability Assay in HepG2 cells - 40 hour (AID 1224870). Further: nearly all actives have a fitted effect of over 50% in size. Summed up: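 HepG2 cells (600/well) mixed with RealTime-Glo MT reagent, settled 5 h at 37 C/5% CO2 before compound addition. Nonlytic NanoLuc luminescence from viable-cell prosubstrate reduction read repeatedly during 40 h treatment at 37 C.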
Assay [13] addresses Nuclear receptor subfamily 1 group I member 3 (Homo sapiens) (UniProt Q14994). Nature of the assay: qHTS assay to identify small molecule antagonists of the constitutive androstane receptor (CAR) signaling pathway (AID 1224838). Further: nearly all actives have a fitted effect of over 40% in size. Further: potency means the concentration at half of the fitted maximal effect. Summed up:
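CITCO-stimulated (50 nM final) HepG2 cells stably transfected with hCAR and CYP2B6-2.2kb luciferase were exposed to compounds at 15 concentrations for 24 h at 37 C/5% CO2. A luciferase reagent was added and luminescence recorded after 30 min.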

The target is the same in assay [14]. Nature of the assay: qHTS assay to identify small molecule agonists of the constitutive androstane receptor (CAR) signaling pathway (AID 1224839).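 Further: HepG2 cells stably carrying human CAR and a CYP2B6 luciferase reporter; nearly all actives have a fitted effect of over 15% in size.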 Put shortly:
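HepG2-CYP2B6-hCAR cells, 2500/well, 4 h pre-incubation; compounds 15 conc.; PK11195 0.75 uM final; 24 h, 37 C/5% CO2; ONE-Glo luciferase read.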

The target in assay [15] is Thyrotropin receptor (Homo sapiens) (UniProt P16473). Nature of the assay: qHTS assay to identify small molecule agonists of the thyroid stimulating hormone receptor (TSHR) signaling pathway (AID 1224843; calls by dose curve; further: nearly all actives have a fitted effect of over 45% in size). Put shortly: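 Agonist-mode screen: TSHR HEK293 cells received test chemicals for half an hour at room temperature, then HTRF cAMP detection reagents for one hour prior to fluorescence measurement. Each chemical ran as a 15-concentration series, triplicated.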
Sequence of Thyrotropin receptor (Homo sapiens) (P16473 whole entry, looked up): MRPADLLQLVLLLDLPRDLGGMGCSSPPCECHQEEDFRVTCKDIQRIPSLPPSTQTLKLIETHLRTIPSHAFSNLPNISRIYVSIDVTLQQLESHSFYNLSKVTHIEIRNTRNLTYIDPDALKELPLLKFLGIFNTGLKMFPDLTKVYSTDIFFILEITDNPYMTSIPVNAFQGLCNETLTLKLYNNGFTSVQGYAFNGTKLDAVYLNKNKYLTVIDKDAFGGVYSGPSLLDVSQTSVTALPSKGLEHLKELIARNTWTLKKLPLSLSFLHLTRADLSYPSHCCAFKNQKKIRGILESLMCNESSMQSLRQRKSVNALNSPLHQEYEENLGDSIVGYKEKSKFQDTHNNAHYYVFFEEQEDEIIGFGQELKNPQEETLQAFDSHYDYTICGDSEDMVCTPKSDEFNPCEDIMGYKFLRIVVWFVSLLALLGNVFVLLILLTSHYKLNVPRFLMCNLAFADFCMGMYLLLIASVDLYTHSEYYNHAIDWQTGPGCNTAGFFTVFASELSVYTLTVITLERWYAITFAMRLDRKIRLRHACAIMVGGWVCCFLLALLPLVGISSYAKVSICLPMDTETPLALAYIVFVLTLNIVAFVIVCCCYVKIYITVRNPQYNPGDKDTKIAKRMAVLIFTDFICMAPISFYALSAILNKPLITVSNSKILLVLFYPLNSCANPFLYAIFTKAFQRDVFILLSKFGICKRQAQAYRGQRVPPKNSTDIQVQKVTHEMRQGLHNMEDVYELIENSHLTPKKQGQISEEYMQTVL

Assay [16] is described as follows: qHTS assay to identify small molecule antagonists of the estrogen related receptor signaling pathway with the pleiotropic PPARgamma coactivator (PGC) from Tox21 10K library (AID 1224841; call rule not given here). Put shortly: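 In the PGC/ERR line, DMSO solutions of test chemicals are pin-delivered to 2,000 cells/well six hours after dispensing. Following eighteen hours' incubation, One-Glo reagent is added and luminescence recorded.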

Assay [17] is described as follows: qHTS assay to identify small molecule agonists of the estrogen related receptor signaling pathway with the pleiotropic PPARgamma coactivator (PGC) from Tox21 10K library (AID 1224842). Further: nearly all actives have a fitted effect of over 15% in size. Summed up: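 PGC/ERR reporter cell line, 2,000 cells per well, incubated 6 h at 37 C before 23 nL compound in DMSO was added. After 18 h at 37 C, One-Glo luminescence read following 30 min at room temperature.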

Assay [18] can be described thus: qHTS assay to identify small molecule antagonists of the estrogen related receptor (ERR) signaling pathway from Tox21 library (AID 1224848). Further: nearly all actives have a fitted effect of over 50% in size. Summed up:
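Quantitative high-throughput format: ERR reporter cells (2,000/well) pre-incubated 6 h, treated 18 h at 37 C with compounds in DMSO alongside positive and negative controls, then read by ONE-Glo luminescence.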

Assay [19] is described as follows: qHTS assay to identify small molecule agonists of the estrogen related receptor (ERR) signaling pathway from Tox21 library (AID 1224849; calls by dose curve; further: nearly all actives have a fitted effect of over 15% in size). Conditions: ERR reporter cell line, ONE-Glo luciferase, 18 h. Summed up:
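Reporter cells (ERR, NTP source) treated with Tox21 10K compounds 18 h, 37 C. Readout: ONE-Glo luminescence, 30 min RT.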

Assay [20] can be described thus: qHTS assay to identify small molecule agonists of the constitutive androstane receptor (CAR) signaling pathway - cell viability counter screen (AID 1224836). Further: nearly all actives have a fitted effect of over 45% in size. Put shortly: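 HepG2-CYP2B6-hCAR, 2500 cells/well, 4 h pre-incubation; cpd 15 conc + PK11195 0.75 uM final; 23 h, 37 C/5% CO2; CellTiter-Fluor, fluorescence.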

The structures appear in SMILES notation. “And” between values parts separate entries of the source, which are not always exact repeats. Equal entries are not always repeated. Results filed as inconclusive are left out. Where a structure was tested more than once in an assay, its records may differ in their call. The source made the active and inactive calls. Unless noted, the call rests on the fitted dose curve; in most records, active means well fitted curve in the direction sought with a large enough effect in the repeat runs; inconclusive means weak or mixed curves; inactive means no such curve, though single readings can be large; an effect the other way counts as inactive or inconclusive.
On the % scale 0 is the no-effect control and ±100 the full control effect.

Sequence of Nuclear receptor subfamily 1 group I member 3 (Homo sapiens) (Q14994 whole entry, looked up): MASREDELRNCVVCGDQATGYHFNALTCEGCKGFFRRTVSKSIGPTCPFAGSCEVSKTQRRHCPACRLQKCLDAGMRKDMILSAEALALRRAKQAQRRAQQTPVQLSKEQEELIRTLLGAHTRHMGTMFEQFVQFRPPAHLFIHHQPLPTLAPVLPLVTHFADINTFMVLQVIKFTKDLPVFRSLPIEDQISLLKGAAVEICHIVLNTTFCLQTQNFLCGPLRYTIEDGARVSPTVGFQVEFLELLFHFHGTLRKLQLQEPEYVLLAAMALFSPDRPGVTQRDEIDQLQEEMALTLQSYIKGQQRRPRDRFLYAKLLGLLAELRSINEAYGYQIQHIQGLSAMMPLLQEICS
Sequence of Luciferin 4-monooxygenase (Photinus pyralis) (P08659 whole entry, looked up): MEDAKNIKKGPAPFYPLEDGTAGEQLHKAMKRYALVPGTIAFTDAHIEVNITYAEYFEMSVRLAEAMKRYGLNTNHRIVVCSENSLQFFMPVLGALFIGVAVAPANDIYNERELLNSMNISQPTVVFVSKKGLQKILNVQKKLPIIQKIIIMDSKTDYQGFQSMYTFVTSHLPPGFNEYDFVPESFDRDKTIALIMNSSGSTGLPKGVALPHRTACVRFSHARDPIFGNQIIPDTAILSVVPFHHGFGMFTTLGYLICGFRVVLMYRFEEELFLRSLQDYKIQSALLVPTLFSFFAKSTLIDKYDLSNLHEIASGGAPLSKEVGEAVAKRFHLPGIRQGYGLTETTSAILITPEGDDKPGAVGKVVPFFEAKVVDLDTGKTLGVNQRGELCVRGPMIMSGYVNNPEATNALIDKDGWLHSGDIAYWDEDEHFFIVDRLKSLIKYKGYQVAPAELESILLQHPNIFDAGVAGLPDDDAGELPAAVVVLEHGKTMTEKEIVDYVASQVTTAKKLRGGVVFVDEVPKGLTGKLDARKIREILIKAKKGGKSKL

Consider `CCC(=O)O[C@H]1[C@H](O[C@@H]2[C@@H](C)[C@H](O[C@H]3C[C@@](C)(OC)[C@@H](O)[C@H](C)O3)[C@@H](C)C(=O)O[C@H](CC)[C@@](C)(O)[C@H](O)[C@@H](C)C(=O)[C@H](C)C[C@@]2(C)O)O[C@H](C)C[C@@H]1N(C)C`, for which the Potency result in [1], in assay [2], in assay [3], in [4], in assay [6] and in [8] was “inactive” each time. The Potency entry in assay [9], in [10], in [11] and in [12] was “inactive” each time. The Potency in assay [5] was 25.8 µM (active) and inactive. Also, the molecule was called inactive in [7].
For the molecule `CN(Cc1cnc2nc(N)nc(N)c2n1)c1ccc(C(=O)N[C@@H](CCC(=O)O)C(=O)O)cc1`, the Potency entry in assay [2], in assay [3], in assay [14], in [4], in assay [15] and in assay [5] was “inactive” each time. The Potency entry in assay [9], in assay [11] and in assay [12] was “inactive” each time. For the same molecule, the Potency in assay [13] is 48.6 nM (active) and 75 nM (active); in [8] it was 636 nM (active) and 1.1 µM (active); in assay [10] it was 110 nM (active) and 67.4 nM (active).
As to `CC1(C)OC(=O)NC1=O`, the Potency result in assay [1], in assay [2], in assay [13], in [14], in assay [4] and in [16] was “inactive” in each case. Further, the Potency result in assay [17], in assay [15], in [5], in [6], in [8] and in assay [18] was “inactive” each time. Further, the Potency entry in [9], in assay [10], in assay [11] and in assay [12] was “inactive” throughout. Further, the figures for the activity change, positive = activation in [19] (at 42.5 µM (top of the series)) and in [19] (at 92.4 µM (top of the series)) were 3.88% (inactive) and 4.19% (inactive), respectively.
On to `Cc1ccc(S(=O)(=O)NCl)cc1`, for which the Potency entry in [1], in [3], in [4], in assay [16], in assay [17] and in assay [15] was “inactive” throughout. Also, the Potency entry in [5], in assay [6], in [8], in [18], in assay [9] and in assay [10] was “inactive” throughout. Moreover, the Potency result in assay [11] and in assay [12] was “inactive” each time. Also, the call in assay [7] was inactive. For the same molecule, the activity change, positive = activation in [19] (at 92.4 µM (top of the series)) was 5.11% (inactive) and 6.95% (inactive).
Take `COC(=O)CC(=O)OC`: the Potency result in assay [1], in assay [2], in [13], in assay [14], in [4] and in assay [15] was “inactive” throughout. Also, the Potency entry in assay [5], in assay [6], in [8], in assay [9], in assay [10] and in assay [11] was “inactive” in each case. Besides, the Potency result in assay [12] was “inactive”. Further, the molecule was classed as inactive in assay [7].
In the case of `CCCCCCOCCOCCO`, the Potency entry in assay [1], in assay [20], in assay [4], in assay [15], in assay [5] and in assay [6] was “inactive” in each case. The Potency entry in assay [8], in [9], in assay [10], in [11] and in assay [12] was “inactive” each time. In addition, the result in assay [7] was inactive.
Consider `FC(F)(F)C(Cl)Br` (configuration not stated), for which the Potency result in [1], in assay [2], in [3], in assay [4], in [16] and in assay [17] was “inactive” throughout. Moreover, the Potency entry in assay [15], in assay [5], in assay [6], in assay [8], in [18] and in assay [9] was “inactive” each time. The Potency result in assay [10], in [11] and in [12] was “inactive” throughout. For the same molecule, the outcome in assay [7] was inactive. For the same molecule, the results for the activity change, positive = activation in [19] (at 42.5 µM (top of the series)) and in [19] (at 92.4 µM (top of the series)) were 6.22% (inactive) and 3.79% (inactive), respectively.
